This passage reports Percent Effect results from ChEMBL document CHEMBL3988442, “University of Dundee, Small-Polar-MMV Screening Library” (2021).

What all share (design): scale not given: direction of the effect not stated beside the values
Test [1] deals with Protein translocase subunit SecA (Escherichia coli (strain K12)) (UniProt P10408). The test can be described thus: Assay to Identify E. coli SecA ATPase Inhibitors. In kind it is functional. The following applies: 30 µM.
The target in test [2] is T1, Ubiquitin-activating enzyme e1, putative (Leishmania donovani (strain BPK282A1)) (UniProt E9BSI1).
T1 sequence (whole entry): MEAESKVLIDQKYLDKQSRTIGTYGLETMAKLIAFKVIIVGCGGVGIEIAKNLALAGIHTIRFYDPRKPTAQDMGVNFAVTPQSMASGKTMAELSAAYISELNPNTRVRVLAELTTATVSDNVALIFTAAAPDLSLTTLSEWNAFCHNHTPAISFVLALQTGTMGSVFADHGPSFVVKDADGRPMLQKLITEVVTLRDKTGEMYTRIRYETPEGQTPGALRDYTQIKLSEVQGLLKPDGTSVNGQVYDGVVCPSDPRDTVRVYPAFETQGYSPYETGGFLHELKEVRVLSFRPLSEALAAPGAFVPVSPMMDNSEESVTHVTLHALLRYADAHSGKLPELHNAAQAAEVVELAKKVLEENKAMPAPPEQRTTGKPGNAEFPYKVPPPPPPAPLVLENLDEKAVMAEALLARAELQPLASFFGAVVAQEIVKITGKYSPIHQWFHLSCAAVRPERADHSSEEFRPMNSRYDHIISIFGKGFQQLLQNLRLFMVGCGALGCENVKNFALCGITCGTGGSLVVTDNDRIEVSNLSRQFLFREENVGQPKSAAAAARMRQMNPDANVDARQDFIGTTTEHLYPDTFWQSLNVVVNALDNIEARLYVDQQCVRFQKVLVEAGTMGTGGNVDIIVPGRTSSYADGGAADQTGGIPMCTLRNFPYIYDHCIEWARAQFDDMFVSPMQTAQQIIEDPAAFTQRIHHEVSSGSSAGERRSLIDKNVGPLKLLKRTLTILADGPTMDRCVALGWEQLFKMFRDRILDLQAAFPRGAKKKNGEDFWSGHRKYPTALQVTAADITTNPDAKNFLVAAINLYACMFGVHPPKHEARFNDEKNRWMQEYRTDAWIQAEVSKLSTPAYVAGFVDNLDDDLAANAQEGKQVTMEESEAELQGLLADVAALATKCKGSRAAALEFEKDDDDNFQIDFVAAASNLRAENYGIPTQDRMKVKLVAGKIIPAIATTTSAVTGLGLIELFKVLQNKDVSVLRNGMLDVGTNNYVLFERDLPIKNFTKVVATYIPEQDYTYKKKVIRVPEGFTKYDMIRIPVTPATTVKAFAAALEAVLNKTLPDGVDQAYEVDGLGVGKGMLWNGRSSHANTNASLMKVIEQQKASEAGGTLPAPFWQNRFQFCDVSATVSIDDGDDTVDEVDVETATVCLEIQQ
Nature of the test: Leishmania donovani Ubiquitin Activating Enzyme (LdE1). To be noted: 30 µM. Type of test: functional.

Test [3] concerns the target AMP-activated protein kinase, AMPK (Homo sapiens) (UniProt P54646+O43741+P54619+Q9UGJ0+Q9Y478+Q13131+Q9UGI9). Nature of the test: AMP-dependent Kinase enzyme assay. An in vitro enzyme assay that detects ADP turnover that is directly proportional to AMPK activity. This uses naive AMPK that is activated during the assay with MK-8722. Type of test: functional. The following applies: 30 µM.

The target in test [4] is Sialic acid-binding Ig-like lectin 9 (Homo sapiens) (UniProt Q9Y336). Nature of the test: Hs-Siglec9 ALPHAscreen SOP 20170721. To be noted: 10 µM.
Chain of Sialic acid-binding Ig-like lectin 9 (Homo sapiens) (Q9Y336 whole entry): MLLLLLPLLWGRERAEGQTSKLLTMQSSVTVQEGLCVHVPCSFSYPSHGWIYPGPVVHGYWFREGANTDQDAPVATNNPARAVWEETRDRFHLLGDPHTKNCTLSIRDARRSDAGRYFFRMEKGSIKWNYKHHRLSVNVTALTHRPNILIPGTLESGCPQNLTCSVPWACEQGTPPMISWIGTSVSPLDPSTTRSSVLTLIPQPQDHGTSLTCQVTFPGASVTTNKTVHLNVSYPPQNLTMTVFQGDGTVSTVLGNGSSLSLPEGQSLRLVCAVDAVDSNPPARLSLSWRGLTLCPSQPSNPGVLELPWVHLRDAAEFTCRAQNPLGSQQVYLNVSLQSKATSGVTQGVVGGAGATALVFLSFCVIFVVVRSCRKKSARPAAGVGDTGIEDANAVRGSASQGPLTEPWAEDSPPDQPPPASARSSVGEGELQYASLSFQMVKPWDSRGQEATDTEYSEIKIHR
Test [5] relates to Trypanosoma cruzi. Nature of the test: Trypanosoma cruzi phosphomannomutase and mannose-1-phosphate guanylyltransferase assay. Type of test: functional. To be noted: 10 µM.
In test [6] the target is T2, Arginase-2, mitochondrial (Homo sapiens) (UniProt P78540).
T2 sequence (whole entry): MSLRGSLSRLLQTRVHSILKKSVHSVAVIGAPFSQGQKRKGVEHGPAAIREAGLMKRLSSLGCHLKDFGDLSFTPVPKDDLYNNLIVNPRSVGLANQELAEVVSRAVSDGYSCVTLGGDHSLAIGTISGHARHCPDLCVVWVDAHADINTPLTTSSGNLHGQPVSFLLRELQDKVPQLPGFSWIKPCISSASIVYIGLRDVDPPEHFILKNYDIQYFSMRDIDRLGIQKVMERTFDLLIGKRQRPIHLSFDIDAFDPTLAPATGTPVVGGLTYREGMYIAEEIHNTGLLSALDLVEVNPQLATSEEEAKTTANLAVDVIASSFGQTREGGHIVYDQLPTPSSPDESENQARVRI
Nature of the test: in vitro enzyme assay to detect the production of urea directly proportional to the activity of Arginase II. Also: in the data most compounds retested in dose-response had high values. Type of test: functional. The following applies: 33.3 µM.

For test [7], the target named is T3, Proteasome subunit beta (Trypanosoma cruzi) (UniProt O96673).
T3 sequence (whole entry): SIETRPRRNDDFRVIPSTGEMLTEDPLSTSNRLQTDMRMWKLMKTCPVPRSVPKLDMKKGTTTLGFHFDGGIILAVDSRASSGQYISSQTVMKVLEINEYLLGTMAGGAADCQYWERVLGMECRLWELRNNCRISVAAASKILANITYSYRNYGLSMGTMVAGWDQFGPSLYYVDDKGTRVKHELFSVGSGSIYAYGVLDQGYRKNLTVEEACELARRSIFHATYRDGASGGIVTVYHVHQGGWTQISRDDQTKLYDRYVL
Nature of the test: Trypanosoma cruzi proteasome chymotrypsin-like activity (TcProtChymo) assay. Also: in the data most compounds retested in dose-response had high values. Type of test: functional. The following applies: 9.37 µM.

The species entered for test [8] is Homo sapiens. Nature of the test: To identify inhibition of the IFN signalling (Jak-Stat) pathway via expression of an eGFP reporter gene under the control of an IFN-stimulated response element (ISRE) containing MxA promoter. The following applies: 30 µM. Type of test: functional.
The target of test [9] is T4, Tyrosyl-tRNA synthetase, putative (Trypanosoma cruzi (strain CL Brener)) (UniProt Q4DSP6).
T4 sequence (whole entry): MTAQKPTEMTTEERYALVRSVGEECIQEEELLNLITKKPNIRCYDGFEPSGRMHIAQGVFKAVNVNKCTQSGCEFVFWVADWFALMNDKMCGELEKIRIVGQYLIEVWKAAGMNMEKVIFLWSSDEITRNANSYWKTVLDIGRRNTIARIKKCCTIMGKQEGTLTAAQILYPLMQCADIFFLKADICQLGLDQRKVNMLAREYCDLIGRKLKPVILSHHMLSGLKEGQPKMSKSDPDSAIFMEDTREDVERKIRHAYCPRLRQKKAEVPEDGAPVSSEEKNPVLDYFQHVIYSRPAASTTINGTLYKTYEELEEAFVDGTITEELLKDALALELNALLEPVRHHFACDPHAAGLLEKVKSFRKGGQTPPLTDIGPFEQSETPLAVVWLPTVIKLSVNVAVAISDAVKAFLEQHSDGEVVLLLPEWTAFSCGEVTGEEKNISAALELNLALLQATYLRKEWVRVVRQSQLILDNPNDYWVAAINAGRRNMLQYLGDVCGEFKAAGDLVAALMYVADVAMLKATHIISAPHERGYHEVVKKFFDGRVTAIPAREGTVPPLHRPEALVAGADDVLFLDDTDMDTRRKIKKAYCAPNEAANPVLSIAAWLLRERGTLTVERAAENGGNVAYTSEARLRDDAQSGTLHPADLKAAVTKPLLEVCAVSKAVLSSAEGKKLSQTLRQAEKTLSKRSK
The test can be described thus: Trypanosoma cruzi tyrosyl tRNA synthetase (TcYRS) _High Tyrosine SOP. Also: in the data most compounds retested in dose-response had high values. Type of test: functional. The following applies: 30 µM.

In test [10] the target is T4, Tyrosyl-tRNA synthetase, putative (Trypanosoma cruzi (strain CL Brener)). Nature of the test: Trypanosoma cruzi tyrosyl tRNA synthetase (TcYRS) SOP. Type of test: functional. The following applies: 30 µM.
Test [11] deals with Chromo domain-containing protein 1 (Saccharomyces cerevisiae (strain ATCC 204508 / S288c) (Baker's yeast)) (UniProt P32657). Nature of the test: ScCHD-1 Enzyme Inhibition Assay. Also: in the data most compounds retested in dose-response had high values. In kind it is functional. To be noted: 30 µM.
Chain of Chromo domain-containing protein 1 (Saccharomyces cerevisiae (strain ATCC 204508 / S288c) (Baker's yeast)) (P32657 whole entry, the tested form may be a part): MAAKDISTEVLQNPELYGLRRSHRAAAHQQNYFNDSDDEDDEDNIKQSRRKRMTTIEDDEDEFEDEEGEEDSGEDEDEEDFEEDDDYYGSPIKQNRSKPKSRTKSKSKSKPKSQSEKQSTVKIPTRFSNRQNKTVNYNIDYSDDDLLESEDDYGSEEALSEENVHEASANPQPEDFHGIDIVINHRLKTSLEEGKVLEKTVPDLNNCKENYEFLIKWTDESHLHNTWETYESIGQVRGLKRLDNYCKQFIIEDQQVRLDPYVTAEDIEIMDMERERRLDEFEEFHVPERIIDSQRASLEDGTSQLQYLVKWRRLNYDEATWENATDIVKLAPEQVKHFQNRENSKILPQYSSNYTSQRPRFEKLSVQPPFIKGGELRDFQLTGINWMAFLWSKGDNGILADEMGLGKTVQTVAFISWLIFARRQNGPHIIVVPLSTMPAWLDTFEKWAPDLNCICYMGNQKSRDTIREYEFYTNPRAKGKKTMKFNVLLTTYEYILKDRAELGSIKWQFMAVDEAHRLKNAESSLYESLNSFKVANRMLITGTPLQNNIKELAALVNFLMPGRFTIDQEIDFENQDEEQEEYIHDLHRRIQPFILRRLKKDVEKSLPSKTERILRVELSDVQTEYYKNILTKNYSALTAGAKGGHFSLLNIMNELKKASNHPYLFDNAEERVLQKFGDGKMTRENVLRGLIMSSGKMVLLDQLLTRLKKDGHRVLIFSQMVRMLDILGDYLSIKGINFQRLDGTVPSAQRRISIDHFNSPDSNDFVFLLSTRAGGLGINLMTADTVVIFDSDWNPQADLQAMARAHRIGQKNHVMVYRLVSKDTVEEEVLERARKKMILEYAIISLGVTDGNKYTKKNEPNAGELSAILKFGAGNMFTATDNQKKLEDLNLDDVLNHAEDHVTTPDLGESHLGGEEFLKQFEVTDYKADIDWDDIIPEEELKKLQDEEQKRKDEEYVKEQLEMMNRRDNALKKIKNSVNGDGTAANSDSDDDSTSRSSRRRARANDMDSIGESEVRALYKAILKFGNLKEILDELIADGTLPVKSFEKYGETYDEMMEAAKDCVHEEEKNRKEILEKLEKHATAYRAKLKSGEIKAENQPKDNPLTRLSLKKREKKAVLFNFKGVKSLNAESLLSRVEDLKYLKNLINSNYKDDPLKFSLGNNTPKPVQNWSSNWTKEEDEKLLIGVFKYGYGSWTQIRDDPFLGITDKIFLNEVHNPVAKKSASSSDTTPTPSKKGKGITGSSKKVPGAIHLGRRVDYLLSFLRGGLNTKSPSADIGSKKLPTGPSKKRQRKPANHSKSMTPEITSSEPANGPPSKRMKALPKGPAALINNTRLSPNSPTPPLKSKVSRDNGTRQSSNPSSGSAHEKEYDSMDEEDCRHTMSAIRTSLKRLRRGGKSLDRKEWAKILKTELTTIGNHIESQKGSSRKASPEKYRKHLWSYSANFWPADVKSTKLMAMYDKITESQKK

For some of these results: Potency and affinity values are given separately.

Chain of Protein translocase subunit SecA (Escherichia coli (strain K12)) (P10408 whole entry): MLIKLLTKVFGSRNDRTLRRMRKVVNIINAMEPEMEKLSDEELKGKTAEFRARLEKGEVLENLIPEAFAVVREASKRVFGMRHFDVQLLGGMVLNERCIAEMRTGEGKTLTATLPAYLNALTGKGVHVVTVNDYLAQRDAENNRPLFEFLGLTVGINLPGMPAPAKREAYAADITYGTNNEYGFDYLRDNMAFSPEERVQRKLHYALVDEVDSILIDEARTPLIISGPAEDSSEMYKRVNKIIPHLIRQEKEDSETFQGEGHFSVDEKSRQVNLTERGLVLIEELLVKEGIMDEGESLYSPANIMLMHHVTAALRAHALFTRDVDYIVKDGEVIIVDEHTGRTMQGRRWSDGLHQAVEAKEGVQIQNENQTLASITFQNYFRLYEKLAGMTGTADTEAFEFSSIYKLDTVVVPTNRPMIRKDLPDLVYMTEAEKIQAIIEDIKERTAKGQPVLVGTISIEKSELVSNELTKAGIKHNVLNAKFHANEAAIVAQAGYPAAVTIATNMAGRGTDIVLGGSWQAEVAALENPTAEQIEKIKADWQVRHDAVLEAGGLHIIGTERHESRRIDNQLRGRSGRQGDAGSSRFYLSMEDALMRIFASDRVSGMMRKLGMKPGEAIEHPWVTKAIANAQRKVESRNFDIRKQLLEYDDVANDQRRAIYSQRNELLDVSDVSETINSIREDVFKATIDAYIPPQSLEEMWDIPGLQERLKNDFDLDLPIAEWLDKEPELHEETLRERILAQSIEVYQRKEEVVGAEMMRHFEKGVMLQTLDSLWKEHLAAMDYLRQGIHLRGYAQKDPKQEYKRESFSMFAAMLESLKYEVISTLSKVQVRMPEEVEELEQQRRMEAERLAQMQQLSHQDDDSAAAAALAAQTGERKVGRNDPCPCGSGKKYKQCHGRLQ

On to `c1coc(CN2CCCC3(COCCN(Cc4c[nH]nn4)C3)C2)c1` (stereo unspecified), for which the Percent Effect in [1] was -3.44%; in [2], 8%; in test [3] it was 2.62%; in [4], 8.5%; in [5], -0.193%; in test [6], -23.1%. For the same compound, the Percent Effect in [7] is 10.9%; in test [8] it was -4.99%; in test [9], 7.29%; in test [10], 10%; in test [11], -7.03%.
Turning to `CCc1nc(NCCCOC)c2c(n1)c(C)nn2C`, the Percent Effect is 0.06% in test [1]; 17.3% in [2]; 0.763% in test [3]; 2.98% in test [4]; 1.18% in [5]; -0.176% in test [6]. Also, the Percent Effect in test [7] was 20.1%; in [8], 29.9%; in test [9] it was 5.29%; in test [10] it was 17.9%; in test [11], -11.5%.
On to `Cn1cc(C(=O)CC2CCCN2C(=O)c2n[nH]c3ccccc23)cn1` (stereo unspecified), for which the Percent Effect is -2.35% in [1]; 1.27% in test [2]; 3.62% in [3]; 0.382% in [4]; 2.56% in [5]; 1.94% in test [6]. Further, the Percent Effect is 7.03% in [7]; -8.13% in test [8]; 7.29% in test [9]; 2.53% in test [10]; -9.86% in [11].
Regarding `CCS(=O)(=O)N1CCC(c2cc3n(n2)[C@@H](C(F)(F)F)C[C@@H](C)N3)CC1`, the Percent Effect was -3.21% in test [1]; 9.46% in test [2]; -29.7% in test [3]; -2.76% in [4]; -4.15% in [5]; 2.09% in test [6]. The Percent Effect in test [7] is 4.37%; in test [8], 11.3%; in test [9], -1.07%; in [10], 6.49%; in test [11], -7.22%.
Take `COc1ccccc1NC(=O)NCC(O)(c1ccccc1)C1CC1` (stereo unspecified): the Percent Effect in test [1] is -6.75%; in test [2], 11%; in test [3], -22.1%; in test [4] it was 33.1%; in test [5], 7.05%; in test [6] it was 7.27%. Further, the Percent Effect in test [7] was 12.9%; in test [8], 7.23%; in test [9], 0%; in test [10], 10%; in test [11], -6.95%.
On to `CC(=O)N1CCOC(c2cc(N3CC(O)C3)nc(C)n2)C1` (stereo unspecified), for which the Percent Effect in [1] is -3.22%; in [2], 5.33%; in test [3] it was 11%; in test [4], -2.94%; in [5], 0.394%; in test [6], 2.1%. Moreover, the Percent Effect in test [7] is 11.2%; in test [8] it was 0.425%; in test [9], 5.32%; in test [10], 16.7%; in test [11] it was -2.41%.
On to `CN(C)c1cc(C(=O)NCCc2nnc(-c3ccco3)[nH]2)ccn1`, for which the Percent Effect is -2.63% in test [1]; 2.63% in test [2]; 0.765% in [3]; -1.33% in [4]; -2.63% in test [5]; -4.73% in test [6]. For the same compound, the Percent Effect in [7] is 5.46%; in test [8] it was 0.0854%; in test [9] it was 4.25%; in [10], 10.4%; in [11], -3.29%.
On to `Cc1cccc(N2Cc3nc(=O)[nH]n3C2=O)c1`, for which the Percent Effect in test [1] is 1.1%; in test [2], 4%; in test [3] it was 3.29%; in test [4] it was -0.713%; in [5], -4.52%; in [6] it was -9.33%. Also, the Percent Effect in [7] was 19.6%; in test [8], -0.119%; in test [9], 5.29%; in test [10], 5.13%; in test [11], -4.23%.
`CCn1cc(NC(=O)NCC(O)COc2cccc(F)c2)cn1` (stereo unspecified): the Percent Effect in test [1] was 2.07%; in test [2], 13.2%; in test [3], -3.12%; in test [4] it was 0.363%; in test [5], -7.14%; in test [6], 1.92%. The Percent Effect was 6.68% in [7]; 13.5% in [8]; 2.45% in test [9]; 17.1% in [10]; -8.89% in [11].
As to `CCc1nnsc1C(=O)N1CCCN(Cc2nccn2C)CC1`, the Percent Effect in [1] is -2.29%; in test [2], -96.1%; in test [3], 4.85%; in test [4], 9.93%; in test [5], 3.04%; in test [6] it was 0.632%. Moreover, the Percent Effect in [7] is 2.18%; in [8] it was 3.59%; in test [9], 1.91%; in test [10], -2.35%; in [11], -8.53%.
Consider `CC(C)[C@H](NC(=O)NC1CCS(=O)(=O)C1)C(=O)Nc1cccnc1` (stereo partly specified), for which the Percent Effect in test [1] was 1.55%; in test [2], 9.33%; in test [3], -0.824%; in [4], -4.96%; in [5] it was -3.34%; in test [6], -8.28%. Moreover, the Percent Effect is 13.1% in test [7]; 17.4% in test [8]; 3.17% in test [9]; 12.8% in test [10]; -7.36% in test [11].
